Here are results for 40 compounds from PubChem BioAssay (NCI).

About 83,000 compounds went through this panel and 20% of them were active in at least one assay; those are over-represented in the sample as a whole.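 Single-dose data. Exposure time 48 hours. Values below 10 considered active.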 A number with no mark means an inactive call. Calls of active or inactive are those of the source.

The test system of this assay is SK-OV-3 ovarian. Description: NCI-60 one-dose screen, 48 h (100 = growth as untreated, 0 = no growth, -100 = all killed). As to conditions: 10 µM unless noted. How it is done: Growth inhibition of the SK-OV-3 human tumor cell line is measured as a screen for anti-cancer activity. Cells are grown in 96 well plates and exposed to the test compound for 48 hours. Compounds are tested at a single concentration, which is 10^-5 M for most compounds. The reported endpoint is percent growth (GI% or GIPRCNT), where numbers from 0 - 100% represent growth inhibition, and numbers from -100% - 0 represent cell death. For example, a value of 40 represents 60% growth inhibition. A value of 0 means no net growth occurred over the course of the experiment. A value of -40 indicates 40% of cells at the beginning of the experiment died by the end of the experiment. A value of -100 means all cells are dead at the end of the experiment.
NCI-60 Human Tumor Cell Lines Screen was performed using the standard one-dose NCI protocol, which is described in more detail at https://dtp.cancer.gov/discovery_development/nci-60/default.htm.
Compounds with GIPRCNT values below 10 were considered active. Activity score was based on GIPRCNT using the following formula: […]
Score is 0 for GIPRCNT values of 100 or above, 50 for GIPRCNT values of 0, and 100 for GIPRCNT values of -100.
Consider `CCCCCCCN(CCCCCCC)C(=N)c1ccnc2ccccc12`, for which the growth is 36.8%.

On to `C=COCCCCCCCCCCCCCCCCCC`, for which the growth was 103%. The same measure for `O=C1c2ccccc2C(=Cc2ccccc2)c2ccccc21`: -3.56% (active).

Regarding `NCCn1cc(-c2nc(-c3c[nH]c4ncccc34)cs2)c2ccccc21`, the growth was 82.2%.

In the case of `NC(=O)NCC1CCCCC1`, the growth was 109%. Take `Cc1ccc(S(=O)(=O)Nc2ccc(-c3cc(-c4cccc(F)c4)c(C#N)c(=O)[nH]3)cc2)cc1`: the growth is 99.7%. The figure for `Cc1cc(N2CCCC2)nc(N(CCNc2ccnc3cc(Cl)ccc23)Cc2ccco2)n1` is 65.5%; for `O=C1Nc2ccccc2/C1=C/c1cn(CCCn2c3ccccc3c(=O)c3ccccc32)c2ccccc12` it is 86.6%.

Take `N#CCCCCCn1c2ccccc2c2c3c(c4c5ccccc5n(CCCCCC#N)c4c21)C(=O)N(O)C3=O`: the growth is 71.2%. On to `CNC(=O)c1cc(Oc2ccc3nc(NC(=O)Nc4ccc(Cl)cc4)sc3c2)ccn1`, for which the growth was 82%.

As for `N=C(N)N=Nc1ccc(O)cc1`, the growth is 106% [100 µM]. The figure for `COc1ccc(/C(=C\c2ccc3c(c2)OCO3)C(=O)Nc2nc3ccccc3s2)cc1OC` is 102%.

Turning to `O=C1CN(c2ccccc2)C(=O)C1C(=O)Nc1ccc(Cl)c(Cl)c1` (stereo not given), the growth was 20.3% [100 µM].

Consider `CC(=O)c1c(C)[nH]c(-c2nc3ccc(N4CCN(C)CC4)cc3[nH]2)c1-c1ccc2c(c1)OCCO2`, for which the growth was 28.7%.

On to `Cc1c(C)c2c(c(C)c1NC(=O)CCCCCCC(=O)O)CCC(C)(CCCC(C)CCCC(C)CCCC(C)C)O2` (stereo not given), for which the growth was 99.3%. `Cn1cc(-c2csc(-c3c[nH]c4ccc(F)cc34)n2)c2cccnc21`: the growth was 64.6%.

Take `O=c1[nH]ncc(Br)c1Br`: the growth is 122%. Regarding `CC(=O)O[C@H]1CC[C@]2(C)[C@H]3CC=C4[C@@H]5[C@H](C)[C@@H](C)CC[C@]5(C(=O)NCCNCCNCCN)CC[C@@]4(C)[C@]3(C)CC[C@H]2C1(C)C`, the growth was 106%. The figure for `COc1ccc(-c2cc(=O)oc3ccc(Cl)cc23)cc1F` is 0.514% (active).

As for `O=c1c(CNc2ccc(S(=O)(=O)Nc3nccs3)cc2)coc2ccccc12`, the growth is 102%.

As to `COc1cc2c(cc1-c1c(C)noc1C)ncc1nc(C3CCC(F)(F)CC3)n([C@@H](C)COC(F)F)c12`, the growth was 7.59% (active).

For the compound `Cn1nc(-c2ccccc2)c2c(-c3ccccc3)onc2c1=O`, the growth is 13.3%.

As for `Cn1cc(-c2csc(-c3cn(CCN)c4ccc(Br)cc34)n2)c2cccnc21`, the growth is 91.6%. With `O=C1c2cc3c(cc2-c2c1c1ccc(F)cc1c(=O)n2CCCN1CCOCC1)OCO3`, the growth is 20.1%.

For the compound `CCCNc1nc(N(C)O)nc(N(C)O)n1`, the growth is 45.2%. The same measure for `CN1CCN(CCOc2ccc(-c3cnc4c(-c5cccc(F)c5)cnn4c3)cc2)CC1`: 106%; for `CN(C)CCCCC(C(=O)CBr)(c1ccccc1)c1ccccc1`: 79.1%; for `Nc1ccc(Br)cn1`: 103%. For `COc1cnc2c(c1)C(=O)c1c-2n(CCCNCCN2CCOCC2)c(=O)c2cc([N+](=O)[O-])ccc12`, the growth is -12.9% (active). On to `COC(=O)[C@]12CC[C@@H](C(=O)/C=C/c3cccnc3)[C@@H]1[C@H]1CC[C@@H]3[C@@]4(C)C/C(=C/c5cccnc5)C(=O)C(C)(C)[C@@H]4CC[C@@]3(C)[C@]1(C)CC2`, for which the growth was -23.1% (active). As to `Cc1ccc(S(=O)(=O)Nc2ccc(-c3cc(-c4cccc(F)c4)c(C#N)c(N)n3)cc2)cc1`, the growth was 71.8%. With `Fc1ccc2nc(-c3cc(-c4ccc5c(c4)OCO5)n[nH]3)[nH]c2c1`, the growth was 70.3%.

On to `Cc1nn(-c2ccc(Br)cc2)c2nc3[nH]c(=O)[nH]c(=O)c3nc12`, for which the growth was 110%.

`C=C1CC[C@@H](C(=O)OC)Cc2nc(C)ccc21`: the growth is 109%.

For the compound `Cn1cccc1/C=C1/SC(=S)N(CCc2ccc(O)cc2)C1=O`, the growth is 83.5%. The same measure for `Cc1cc(Cl)c2c(N(C)C)cccc2n1`: 92.4%; for `COc1c(N)c2c(c([N+](=O)[O-])c1OC)C(=O)OC2`: 105%. Consider `COc1ccc2c(c1)c(-c1nc(-c3c[nH]c4ncccc34)cs1)cn2C`, for which the growth was 63.9%. The figure for `COc1cccc(-c2nn(-c3ccccc3)cc2-c2ccnc(NCCNS(=O)(=O)c3ccc(Cl)cc3)c2)c1` is 44.9%; for `Nc1nc2c(c(=O)[nH]1)C(c1ccc3c(c1)OCO3)C=C(C(=O)O)N2` (stereo not given) it is 118%.
